Measurements published in PubChem BioAssay (NCATS).
Results filed as inconclusive are left out. Where a call stands in place of a potency, no number is given. Active and inactive are the calls of the source. Calls come from the whole dose curve; as a rule, active = well fitted inhibition curve with a large enough effect; inconclusive = small, poorly fitted or top-dose-only effect; inactive = flat fitted curve, though single readings scatter.

These molecules were tested against Calcium and integrin-binding protein 1 (Homo sapiens) (UniProt Q99828) (assay: Primary qHTS for Identification of Calcium Integrin Binding Protein 1 (CIB1) Competitor (AID 1508620; note: top concentration of the series differs between compounds)). Conditions: CIB1-GST / FITC-alphaIIb peptide fluorescence polarization; series mostly up to 114 µM.
Method in brief: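 Fluorescence polarization competition: GST-tagged CIB1 (1 uM final) preincubated with compound 15 min at room temperature, then FITC-labelled alphaIIb peptide (100 nM final) added. After 15 min at room temperature, polarization read at Ex 480/Em 540.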

Calcium and integrin-binding protein 1 (Homo sapiens), sequence (Q99828 whole entry, looked up): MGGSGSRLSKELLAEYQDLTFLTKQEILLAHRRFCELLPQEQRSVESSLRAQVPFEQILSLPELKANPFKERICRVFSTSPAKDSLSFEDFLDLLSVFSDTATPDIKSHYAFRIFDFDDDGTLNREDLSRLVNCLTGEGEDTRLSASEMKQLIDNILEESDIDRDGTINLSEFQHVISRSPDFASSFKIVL

| Compound | Potency | activity change, negative = inhibition |
| --- | --- | --- |
| C=C1CC2[C@@]3(C)C=CC(=O)C(C)(C)C3=C(O)C(=O)[C@@]2(C)C2(C(=O)OC)C(=O)C(C)OC(=O)[C@@]12C (some centres undefined) | inactive |  |
| CCO[C@H]1CN(C2CCC(O)(c3ccc4c(c3)OCO4)CC2)C[C@@H]1NC(=O)CNC(=O)c1cccc(C(F)(F)F)c1 (some centres undefined) | inactive |  |
| CCCCCCOC(=O)/N=C(\N)c1ccc(NCc2nc3cc(C(=O)N(CCC(=O)OCC)c4ccccn4)ccc3n2C)cc1 | inactive |  |
| C=CC(=O)Nc1cc(-n2c(=O)ccc3cnc4ccc(-c5ccc(NS(C)(=O)=O)cc5)cc4c32)ccc1C | inactive |  |
| CC(=O)C=C=C1C(C)(C)CC(O)CC1(C)O[C@@H]1O[C@H](CO[C@H]2OC[C@](O)(CO)[C@H]2O)[C@@H](O)[C@H](O)[C@H]1O (some centres undefined) | inactive |  |
| N#Cc1ccc(-c2ccc(S(=O)(=O)Nc3cccc(N)n3)cc2)cc1 | inactive |  |
| CCc1c(Cl)c(O)c(Cl)c(O)c1C(=O)O[C@H]1[C@H](O)[C@H](OC)[C@H](OC/C2=C\C=C\C[C@H](O)/C(C)=C\[C@H](CC)[C@@H](O[C@@H]3OC(C)(C)[C@@H](OC(=O)C(C)C)[C@H](O)[C@@H]3O)/C(C)=C/C(C)=C/C[C@@H]([C@@H](C)O)OC2=O)O[C@@H]1C | inactive |  |
| Nc1nc2c(nc(Br)n2[C@@H]2O[C@@H]3COP(=O)(O)O[C@H]3[C@H]2O)c(=O)[nH]1 | inactive |  |
| CN(C)C(=O)Nc1cccc(-c2ccc(N(C)C)cc2)c1 | inactive |  |
| C=CC(C)(O)CC/C=C(\C)C(=O)OC1C(O)C(CO)OC(OC(=O)C23CCC(C)(C)CC2C2=CCC4C5(C)CCC(OC6OC(COC7OCC(OC(C)=O)C(O)C7OC7OC(COC(C)=O)C(O)C(O)C7OC(C)=O)C(O)C(O)C6OC6OCC(O)C(O)C6O)C(C)(C)C5CCC4(C)C2(C)C(O)C3O)C1OC1OCC(OC2OCC(O)C(OC3OCC(O)C(O)C3O)C2O)C(O)C1O (centres undefined) |  | 5.75% [at 12.4 µM] (inactive) |
| Cc1nc(C(=O)N2CCC[C@H]2Cc2nnc(-c3ccccc3)o2)c(-c2ccccc2F)s1 | inactive |  |
| Cc1ccc(-c2ncc[nH]2)cc1NC(=O)c1ccc(OCc2ccccn2)cc1 | inactive |  |
| C=C(C)C1CC(O)C(C)C12CC(O)C1(C)OC1C2O (centres undefined) | inactive |  |
| CC1(C)CCCC2(C)C1C(OC(=O)/C=C/C=C/C=O)C=C1COC(=O)C12O (centres undefined) | inactive |  |
| CCN(Cc1cc(Nc2nc(C)cn3c(-c4cn[nH]c4)cnc23)sn1)C(C)(C)CO | inactive |  |
| O=C(O)c1ccc(N2C(=O)/C(=C/c3ccc(-c4ccc([N+](=O)[O-])cc4)o3)C=C2c2ccccc2)cc1 | inactive |  |
| CCCOc1ccc(S(=O)(=O)N2CCN(CCO)CC2)cc1-c1nc2c(CCC)cn(CC)c2c(=O)[nH]1 | inactive |  |
| O=c1cc(NCCCN[C@@H]2CCOc3c(Br)cc(Br)cc32)[nH]c2ccsc12 | inactive |  |
| O=C(NCCCc1ccccc1)c1cccc(-c2cc(O)c3ncccc3c2)c1 | inactive |  |
| COC1=CC(=O)O/C1=C(/OC)[C@@H]1O[C@H]1c1ccccc1 | inactive |  |
| O=C(Nc1cccc([N+](=O)[O-])c1)c1cccc(S(=O)(=O)N2CCCCCC2)c1 | inactive |  |
| CN1CC2CN(c3ccc4oc5ccccc5c(=O)c4c3)CC2C1 (centres undefined) | inactive |  |
| CO[C@@H]1CC(OC2CCC3(C)C(CCC45CCC(C6=CC(=O)OC6)C(C)(CCC43)C5=O)C2)O[C@H](C)[C@@H]1O[C@@H]1O[C@H](CO[C@@H]2O[C@H](CO)[C@@H](O)[C@H](O)[C@H]2O)[C@@H](O)[C@H](O)[C@H]1O (some centres undefined) | inactive |  |
| C=CCCN1CCC2(CC1)CN(C(=O)c1c(F)cccc1F)c1ccc(Cl)cc12 | inactive |  |
